Results reported in PubChem BioAssay.

Test: S6 kinase pathway phospho-S6 level changes – cell-based, A549, cytoblot, luminescence, serum-stimulated, primary screen (AID 1158);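 also: serum-stimulated A549 lung adenocarcinoma cells; signal is phosphorylated S6 detected by cytoblot immunostaining with HRP secondary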
Conditions: 5 h, higher = more signal
CSCC[C@@H]1NC(=O)CC=C[C@@H](C)COC(=O)[C@H](CCSC)NC(=O)CC=C[C@@H](C)COC1=O gave a z-score of 0.214.
With O=C1OCC=C[C@H]2OC34C=CCN(Cc5ccccc5)C(=O)[C@H]3N(CCCCCO)C(=O)[C@@H]4[C@@H]12 (some centres not stated) the z-score was 1.19.
For Cc1ccc(S[C@]2(C(=O)NCCN3CCOCC3)CC(=O)N(C3Cc4ccccc4C3)[C@@H]2c2ccc(CO)cc2I)cc1, the z-score was 1.22.
In the case of COC(=O)C[C@H]1O[C@]2(C(=O)N(C)c3ccccc32)[C@@H](C)[C@@H]1[Si](C)(C)c1ccc(OC)cc1, the z-score is reported as 1.11.
Molecule CC/C=C/C(=O)N(C[C@@H]1CCCO1)[C@@H]1CC(C(=O)NCCO)=C[C@H](Oc2c(I)cc(CO)cc2OC)[C@H]1O has a z-score of 1.98.
In the case of C=C[C@H](OC)[C@@H](OC(=O)Nc1ccc(SC)cc1)c1ccc(OC)c(O)c1, the z-score is reported as 0.738.
With CN1C2C=C(c3ccc(CO)cc3)C(C3C(=O)N(C(N)=O)C(=O)C32)C1c1cccs1 (configuration not stated) the z-score was -0.402.
Work on C=CCN(C(=O)C1N(c2ccc(CCO)cc2)C(=O)C2C(C(=O)O)C3C=CC21O3)C(C)(C)C (configuration not stated) yielded a z-score of 0.434.
Work on C=CCC1=C[C@H]2[C@H]([C@@H]3C=C[C@]2(CC=C)C(=O)[C@]32CO2)[C@@]2(CO2)C1=O yielded a z-score of 0.76.
Molecule Cc1ccc(S[C@]2(C(=O)O)CC(=O)N(Cc3ccccc3)[C@@H]2c2ccc(CO)cc2)cc1 has a z-score of 0.462.
With CCCNC(=O)[C@@H]1c2ccccc2C(=O)N(Cc2cc(F)cc(C(F)(F)F)c2)[C@H]1c1ccc(CO)cc1 the z-score was 1.74.
Work on O=C1c2ccccc2[C@](Cc2ccccc2I)(C(=O)O)[C@H](c2ccc(CO)cc2)N1C1CCCCC1 yielded a z-score of 2.86.
Molecule [N-]=[N+]=NCc1ccccc1C[C@]1(C(N)=O)N=C(c2ccc(OCCCO)cc2)O[C@H]1c1ccccc1CN=[N+]=[N-] has a z-score of 2.41.
Work on CO[C@H]1COC(=O)[C@H](C)NC(=O)CC=C[C@@H](C)[C@H](NS(=O)(=O)c2ccc(C)cc2)COC(=O)[C@@H](OCc2ccccc2)C=C[C@@H]1C yielded a z-score of 0.215.
Molecule COC(=O)c1c(CC[C@@H](CO)NC(=O)N[C@H](Cn2cc(-c3cncn3C)nn2)C(C)C)oc(C(C)=O)c1C(=O)OC has a z-score of 2.93.
C=C(COC)/C(=C/C[C@@H](OC(C)=O)c1cccc(OCCO)c1)c1cc(C(=O)OC)ccc1OC gave a z-score of -0.316.
Molecule CC(C)[Si]1(C(C)C)O[C@@H](c2ccccc2)c2cc(C3CC3)nc(-c3ccc(Oc4ccccc4)cc3)c21 has a z-score of -0.164.
